Screening data: PubChem BioAssay, The Scripps Research Institute Molecular Screening Center
FBW7 act – FBW7 E3 ligase activators, primary screen, biochemical, AlphaScreen, human | AID 1259310, 2017 | AlphaScreen FBW7–phospho-cyclin E peptide binding, activator screen | actives 0.13% (n = 650,000) | normalized activity (activation), % at 26.1 µM; in the data active = normalized activity above about 1.9%;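 note: purified mutant Fbw7 with reduced substrate affinity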
TEAD-YAP block – TEAD-YAP interaction inhibition, primary screen, TEAD-YAP interaction inhibitor project, luminescence, HEK-TIYL cells | actives 1.4% (n = 640,000) | TEAD-Gal4/YAP UAS-luciferase luminescence | AID 1259422, 2018 | inhibition, % at 9.12 µM; in the data active = inhibition above about 32%;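 note: 0% = median of test compound wells and 100% = reference inhibitor wells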
GPR151 ag – activators of human GPR151, primary screen, cell-based, PathHunter beta-arrestin, luminescence | G-protein coupled receptor 151 (Homo sapiens), Q8TDV0 | PathHunter beta-arrestin GPR151 cells | activation, % at 11.2 µM | actives 1% (n = 650,000); in the data active = activation above about 4.9%;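 note: 0% = median of compound wells and 100% = cells with positive control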
MITF inh – MITF inhibitors, primary screen, biochemical, AlphaScreen, human | Microphthalmia-associated transcription factor (Homo sapiens), O75030 | AlphaScreen MITF homodimerization, bead proximity signal | actives 0.91% (n = 650,000) | inhibition, % at 2.6 µM; in the data active = inhibition above about 50%;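 note: 0% = vehicle wells with protein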
Target sequence (O75030 whole entry, looked up): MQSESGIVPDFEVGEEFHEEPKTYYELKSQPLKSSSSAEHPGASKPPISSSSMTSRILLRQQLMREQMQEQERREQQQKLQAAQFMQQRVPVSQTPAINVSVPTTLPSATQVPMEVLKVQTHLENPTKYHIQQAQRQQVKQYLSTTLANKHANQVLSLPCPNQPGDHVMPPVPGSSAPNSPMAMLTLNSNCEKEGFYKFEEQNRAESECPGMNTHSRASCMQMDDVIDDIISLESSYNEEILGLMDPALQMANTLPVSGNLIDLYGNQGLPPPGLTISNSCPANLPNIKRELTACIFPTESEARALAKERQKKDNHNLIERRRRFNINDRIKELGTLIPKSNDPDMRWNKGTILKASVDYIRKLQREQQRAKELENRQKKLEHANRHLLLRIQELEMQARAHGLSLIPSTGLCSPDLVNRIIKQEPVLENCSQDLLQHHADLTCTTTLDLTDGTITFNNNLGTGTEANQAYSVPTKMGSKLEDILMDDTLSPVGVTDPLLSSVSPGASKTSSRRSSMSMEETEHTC
* marks the source's active call; other numbers are inactive results; ! = not active in a repeat. This is a sample that favours compounds with a hit; in the whole collection about 3.5% have one here.

SMILES	FBW7 act	TEAD-YAP block	GPR151 ag	MITF inh
O=C1c2ccccc2C(=O)c2c1oc1c3c(ccc21)OCN(CCCN1CCOCC1)C3	0	81*	-1	22
c1ccc(CSc2nnc(SCc3ccccn3)s2)nc1	0	-62	0	2
CCOC(=O)N1CCC(Nc2c(N(C)Cc3ccccc3)c(=O)c2=O)CC1	0	-3	0	1
O=C(CN1C(=O)c2ccccc2C1=O)NCCN1CCOCC1	0	-7	2	-7
O=c1[nH]c(CN2CCCCC2)nc2sc3c(c12)CCC3	1	3	-1	-1
COc1cc(Nc2nc(Nc3ccc(N4CCOCC4)cc3)c3ncn(C(C)C)c3n2)cc(OC)c1OC	0	33*	1	17
COCCNC(=O)/C(C#N)=C/c1c(Oc2cc(C)cc(C)c2)nc2ccccn2c1=O	0	28	-5	12
O=C(CS(=O)CC(=O)Nc1ccc2c(c1)OCCO2)Nc1ccc(F)cc1 (stereo unspecified)	0	-2	0	-3
Cc1ccc(N2C(=O)CSC2c2cccc(Cl)c2Cl)cc1C (stereo unspecified)	0	-20	0	-11
CC(=O)Nc1ccc(Nc2nc(-c3cccc(N)c3)nc3c2ncn3-c2ccsc2)cc1	0	43*	3	-2
COc1ccc(-c2cccc(C(=O)NCc3nc4ccccc4[nH]3)c2)cc1	0	-12	0	7
O=C(Nc1ccc2c(c1)OCCO2)c1ccc(C(=O)Nc2ccc3c(c2)OCCO3)nc1	0	65*	3	12
CNC(=O)c1ccccc1Nc1cc(Nc2ccc(-c3cncnc3)cc2OC)ncc1C(F)(F)F	2	13	0	36
COc1ccc2occ(C(=O)c3ccccc3C)c(=O)c2c1	0	1	0	4
NNC(=O)/C(=C\c1ccco1)NC(=O)c1ccccc1	0	35*	0	-5
Cc1ncc(CO)c(/C=N/Nc2ccc3ccccc3n2)c1O	-1	52*	0	5
Cc1cc(C(=O)COC(=O)c2cc(Cl)cc(Cl)c2)c(C)n1C	0	-8	-1	-1
COc1ccc(Cl)c2sc(NC(=O)c3ccco3)nc12	2.1*	4	3	0
COc1ccc(CC(=O)c2ccc(O)cc2O)cc1	0	34*!	0	-4
O=C(NCc1ccccc1)c1ccc2nc(Nc3ccc(-n4ccnc4)cc3)sc2c1	0	36*	3	9
OCC1CCCN1c1nc(NC2CC2)c2ncn(-c3ccsc3)c2n1 (stereo unspecified)	0	1	2	4
c1ccc2c(c1)CCN(c1nccc(Nc3ccc(N4CCOCC4)cc3)n1)C2	0	41*	1	7
COc1ccccc1-c1cc(C(=O)Nc2cc(OC)c(OC)c(OC)c2)no1	0	46*	0	24
Cc1ccccc1C1CC(c2ccc(Cl)cc2)Nc2nc(N)nn21 (stereo unspecified)	-1	10	2	-10
CC1(CCC(=O)N2CCC(n3nccc3NC(=O)CCOc3ccccc3)CC2)CC1	0	1	2	7
SMILES	FBW7 act	TEAD-YAP block	GPR151 ag	MITF inh
CCN(CC)C(=O)Cn1c(C)c(C#N)c2ccccc21	1.9*	3	0	18
Nc1c(S(=O)(=O)O)cc2c3c(cccc13)C(=O)N(CCO)C2=O	0	-2	2	72*
O=C1NC(=O)N(c2ccccc2F)C(=O)/C1=C/c1ccc(I)o1	0	5	0	52*
CCOC(=O)c1cnc2c(Cl)cccc2c1NCc1ccco1	0	-8	-1	-10
COc1cc(NC(=O)c2cccnc2)c2ncccc2c1	0	79*	0	1
CCc1ccc(-c2nc3cc(N)ccc3o2)cc1	0	65*	-7	15
O=S(=O)(NCc1cn2ccsc2n1)c1ccc(Oc2ccccc2)cc1	0	35*	0	-8
O=C(Nn1c(=S)[nH]c2ccccc2c1=O)c1ccccc1	0	-15	0	-11
COC(=O)c1cc(=O)n2c(n1)sc1cc(C)ccc12	0	1	0	20
CCC(C)(C)C(=O)Nc1ccc(C)c(C)c1	0	9	0	-7
CC1=C(C(=O)OC2CCCCC2)C(c2cccnc2)C2=C(CC(c3ccc(Cl)cc3)CC2=O)N1 (stereo unspecified)	0	38*	0	-4
CCN1C(=O)CC(C(=O)Nc2ccc(Cl)cc2)SC1=Nc1ccc(OC)cc1 (stereo unspecified)	0	38*	2	1
CCN1\C(=C/C=C(C)/C=C/c2sc3ccccc3[n+]2CC)Sc2ccccc21	11*	66*	2	-24
Cc1nc(C)n(-c2ccc(Nc3cc(-c4nn(-c5ccc(C#N)cc5)cc4-c4ccccc4)ccn3)cc2)n1	1	42*	-2	18
Cc1ccc(-c2nc(-c3cccs3)no2)cc1[N+](=O)[O-]	0	-21	-1	2
COc1ccc(Cl)cc1NC(=O)c1ccc(F)cc1	2.3*	5	0	16
COc1ccccc1CNC(=O)CS(=O)Cc1nc(-c2ccccc2C)oc1C (stereo unspecified)	2.6*	-4	-1	26
CC(=O)Nc1ccnn1C1CCN(Cc2ccc(-c3ccccc3)cc2)CC1	0	-17	0	14
Cc1ccc(N2C(=O)c3ccc([N+](=O)[O-])cc3C2=O)cc1Cl	0	14	0	6
COc1ccc(/C=C(/NC(=O)c2ccco2)C(=O)NC(Cc2ccccc2)C(=O)O)cc1 (stereo unspecified)	0	4	2	-15
Cc1csc(NC(=O)CSc2nc(N)c(C#N)cc2C#N)n1	0	12	0	2
COc1cccc(OC)c1C(=O)Nc1ccc2c(c1)OCCO2	0	-7	0	4
COc1ccc(C2CC(C(F)(F)F)n3ncc(C(=O)N4CCN(c5ccccc5Cl)CC4)c3N2)cc1OC (stereo unspecified)	0	-13	0	15
CC(=O)Nc1ccc2oc(-c3cccc(C)c3)nc2c1	0	62*	-8	-11
COCCCNC(=O)c1ccc2c(c1)nc(C)n2-c1cc(C)ccc1OC	0	56*	1	-12
CC(C)Oc1ccccc1/C=C(\C#N)C(=O)NCCc1ccccc1	0	50*	4	-3
Cc1ccc(/C=N/NC(=O)C2COc3ccccc3O2)cc1 (stereo unspecified)	0	51*	0	18
COc1ccc(Cc2cnc(NC(=O)COc3cccc(C)c3)s2)cc1	0	52*	1	-4
Clc1ccc(-n2ncc3c(N4CCCCC4)ncnc32)cc1	0	96*	-1	-10
